Screening results from PubChem.
Sampled rows, rich in hits. Any-hit rate of the full collection: about 4.6%.
USP8 inh: inhibitors of human USP8 deubiquitinase; Ubiquitin carboxyl-terminal hydrolase 8 (Homo sapiens), P40818; purified USP8, Ub-rhodamine cleavage fluorescence, 30 min; inhibition, % at 20 µM; hit rate 4.2% among 47,000; AID 1645853, 2021
USP7 inh: inhibitors of human USP7 deubiquitinase | Ubiquitin carboxyl-terminal hydrolase 7 (Homo sapiens), Q93009 | purified USP7, Ub-rhodamine cleavage fluorescence | inhibition, % at 20 µM | hit rate 0.3% among 47,000
USP10 inh: inhibitors of human USP10 deubiquitinase; Ubiquitin carboxyl-terminal hydrolase 10 (Homo sapiens), Q14694; purified USP10, Ub-rhodamine fluorescence, 60 min; inhibition, % at 20 µM; hit rate 1.1% among 47,000; AID 1645856, 2021
Target sequence (Q14694 whole entry, looked up): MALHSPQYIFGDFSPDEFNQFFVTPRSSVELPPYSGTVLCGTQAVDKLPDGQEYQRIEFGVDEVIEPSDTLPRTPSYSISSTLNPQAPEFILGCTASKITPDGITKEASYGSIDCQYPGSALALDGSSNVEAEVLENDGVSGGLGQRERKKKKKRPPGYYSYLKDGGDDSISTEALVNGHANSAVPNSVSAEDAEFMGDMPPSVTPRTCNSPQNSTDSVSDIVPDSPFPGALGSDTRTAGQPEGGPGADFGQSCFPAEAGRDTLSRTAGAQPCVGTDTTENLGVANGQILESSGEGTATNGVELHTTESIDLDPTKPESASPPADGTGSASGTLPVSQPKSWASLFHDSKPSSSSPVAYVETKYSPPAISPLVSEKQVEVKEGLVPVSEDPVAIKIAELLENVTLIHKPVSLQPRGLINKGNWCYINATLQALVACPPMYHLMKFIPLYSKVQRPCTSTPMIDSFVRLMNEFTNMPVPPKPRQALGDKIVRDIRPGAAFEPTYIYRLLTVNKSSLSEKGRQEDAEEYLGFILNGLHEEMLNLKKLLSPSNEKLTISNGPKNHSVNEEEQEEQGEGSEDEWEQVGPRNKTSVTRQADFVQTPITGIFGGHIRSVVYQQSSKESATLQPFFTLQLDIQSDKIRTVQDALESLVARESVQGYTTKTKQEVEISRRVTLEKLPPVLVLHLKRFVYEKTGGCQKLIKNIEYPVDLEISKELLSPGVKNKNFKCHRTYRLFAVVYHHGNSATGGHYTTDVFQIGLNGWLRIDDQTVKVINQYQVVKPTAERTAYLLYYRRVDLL
UCHL1 inh: inhibitors of human UCHL1 deubiquitinase | hit rate 0.2% among 47,000 | purified UCHL1, Ub-rhodamine cleavage fluorescence | inhibition, % at 20 µM
An asterisk follows results filed as active; · = no result given. No stated cut-off is given here; in the data, active means inhibition above about 30%; inactive means the rest.

SMILES	USP8 inh	USP7 inh	USP10 inh	UCHL1 inh
Cc1ccc(CN2CC[C@@H]3[C@H]2C(=O)NC[C@H](CCC(=O)N2CCOCC2)N3C)cc1	12	2	-1	3
COc1ccccc1NCC(=O)N1c2ccccc2NC(=O)C1(C)C	34*	6	0	5
O=C(NC1CC1)C1c2ccccc2C(=O)N(C2CCCC2)C12CCCCC2 (configuration not stated)	-2	-3	-4	-3
O=C(Nc1ccc(-c2noc(CCc3ccccc3)n2)cc1)c1ccccc1F	7	9	11	5
Cc1cc(N2CC3(CCCCC3)OC2=O)nc(C2CCN(S(C)(=O)=O)CC2)n1	31*	5	-1	5
O=C1C[C@@H](O)[C@H](O)[C@@]23O[C@@]12C1(Oc2cccc4cccc(c24)O1)[C@@H]1O[C@@H]1[C@@H]3O	-11	-24	-5	0
O=C(Nc1c2c(nn1-c1cccc(Cl)c1)CS(=O)(=O)C2)c1ccc(F)c(F)c1	-33	-135	8	0
CN(C[C@H](O)c1cccc(O)c1)C(=O)c1ccc2c(c1)OCC(=O)N2Cc1cccc(F)c1	-4	7	0	0
COc1ccc(C2O[C@H](c3ccccc3)[C@H](C)N2C)cc1 (some centres not stated)	19	9	1	4
CCCn1c(=O)c2sccc2n2c(CCC(=O)N3CCc4ccccc4C3)nnc12	87*	3	2	2
COc1ccc(OCC(=O)Nc2cc(F)c3nc(N4CCOCC4)ccc3c2)cc1	6	4	-7	0
Cc1cc(O)c(C)c(O)c1C=O	9	3	3	1
Cc1cc(O)ccc1NC(=O)CC(NCCc1ccccc1)C(=O)O (configuration not stated)	31*	6	3	1
CC(=O)c1cn(CC(=O)NCc2cc3c(cc2C)OCCCO3)c2ccccc12	14	-8	-1	0
Cc1noc(-c2cc(=O)n(CC(=O)Nc3ccccc3)c3ccccc23)n1	0	-1	9	0
Cc1ccc2c(Nc3ccccc3)c(C(=O)N3CCCC3)cnc2n1	-4	0	-2	-4
Cc1nc2ccc(NC(=O)COc3ccccc3[N+](=O)[O-])cc2s1	44*	6	10	-3
CC1Cc2ccccc2N1C(=O)COC(=O)c1ccc2ccccc2n1 (configuration not stated)	-4	-5	0	0
Cc1cccc(-c2noc(Cn3c(=O)[nH]c4cc5c(cc4c3=O)OCO5)n2)c1	55*	2	20	-2
O=C(CCn1cnc2cc(-c3noc(-c4ccc(F)cc4)n3)ccc21)N1CCOCC1	-9	7	2	-2
O=C(Nc1cccc(CCc2nc3ccccc3n2-c2ccccc2)c1)c1cnccn1	-32	-8	3	9
COc1ccc(C2CCCCCN2C(=O)Cn2ccccc2=O)cc1 (configuration not stated)	67*	-7	-2	0
N#Cc1c(-c2cccs2)cc(-c2cccs2)[nH]c1=O	-71	-52	-9	-71
COc1ccc(CC(=O)Nc2c(NCc3ccccc3)c3ccccc3oc2=O)cc1	91*	21	21	4
Cc1ccc(Nc2nc(C(=O)NCc3ccc4c(c3)OCO4)cc3occc23)cc1Cl	76*	-14	7	5
SMILES	USP8 inh	USP7 inh	USP10 inh	UCHL1 inh
CCn1c(=O)c(C(=O)NCc2cccnc2)c(O)c2ccccc21	3	·	1	2
COc1cccc(CNc2ccc(-c3nc(-c4ccccc4)no3)nn2)c1	76*	24	12	3
N#Cc1c(-c2ccccc2Cl)c2c([nH]c1=O)-c1ccccc1CC2	47*	4	15	6
COc1ccc(OC)c(NC(=O)C(C)N2c3cccc4cccc(c34)S2(=O)=O)c1 (configuration not stated)	41*	8	7	5
COc1ccc(-c2csc(-c3cc4c([nH]c3=O)CC(c3ccco3)CC4=O)n2)cc1 (configuration not stated)	-16	-34	-6	-36
COc1cccc(-c2ccnc3[nH]c(=O)[nH]c(=O)c23)c1	1	0	0	2
COc1ccc(C(CNC(=O)c2cccc(F)c2)N2CCCCC2)cc1 (configuration not stated)	1	-4	-1	-2
COc1cccc2cc(C(=O)NCc3cnn4ccccc34)oc12	-18	1	-1	-1
N#Cc1cccnc1N1CCN(C(=O)Nc2cccc3ccccc23)CC1	91*	-25	0	18
COc1ccc(C)cc1NC(=O)C1CC(=O)Nc2nc(SCc3ccccc3)nn21 (configuration not stated)	26	6	34*	3
CC1Cc2ccccc2N1S(=O)(=O)c1cccc(C(=O)OCC(=O)Nc2ccc3c(c2)OCO3)c1 (configuration not stated)	37*	7	8	1
CS(=O)(=O)c1ccc(NC(=O)C2CN(C(=O)c3ccc(F)c(F)c3)C2)cc1	-18	4	2	3
COc1ccccc1CNC(=O)CCCCn1c(=O)c2ccccc2n(Cc2ccccc2C#N)c1=O	0	1	28	1
Cc1ccc(NC(=O)Cn2nc3ccc(C(=O)NCc4ccccc4)cn3c2=O)cc1F	41*	15	10	0
OC(c1ccccn1)c1c[nH]c2ccccc12 (configuration not stated)	0	-7	-2	-3
CCc1ccc(NC(=O)CCc2nc3cccnc3n2Cc2ccccc2)cc1	35*	6	11	4
Cc1ccc(-c2ncc(C(=O)NC(C)c3ccccn3)c(-c3ccncc3)n2)cc1 (configuration not stated)	6	-13	-3	-16
COc1cccc(-c2nc(C(N)=O)c3[nH]c(=O)n(-c4ccc5c(c4)OCO5)c3n2)c1O	31*	4	0	4
COc1ccc(CNC(=O)CN2C(=O)C3CCCC3=Nc3ccccc32)cc1 (configuration not stated)	83*	7	20	6
Cc1ccccc1NC(=O)Nc1cccc(-c2nnc(-c3ccccc3)o2)c1	51*	8	25	1
O=C(CSc1ccc(-c2cccc([N+](=O)[O-])c2)nn1)Nc1cccc(F)c1	70*	28	46*	7
Cn1cc2nc(SCC(=O)Nc3ccc(Cl)cc3F)n(CC3CC3)c(=O)c2n1	32*	-14	1	-1
COc1ccccc1Nc1ncc(C(=O)NCc2ccc3c(c2)OCO3)c2ccccc12	63*	6	11	1
CCCc1ccc(C(=O)[C@@H]2[C@@H](C(=O)c3cccs3)N3c4ccc(C)cc4C(C)=C[C@@H]3[C@@]23C(=O)Nc2ccccc23)cc1	67*	33*	38*	1
Cc1noc(/C=C/c2sc3ccccc3c2Cl)c1[N+](=O)[O-]	-121	-134	-2	-148
Cc1ccc(S(=O)(=O)N2CCC3(CC2)NC(=O)c2ccccc2N3)cc1C	7	5	1	3
CSCCC(NC(=O)COc1ccc(Cl)cc1)c1nc2ccccc2[nH]1 (configuration not stated)	-11	-22	-10	-5
C/C=C/C(=O)Nc1ccc(-n2nnc(C(=O)N3CCCC3)n2)cc1	17	6	6	0
